Assay outcomes from PubChem BioAssay.
Sfp inh = inhibitors of Bacillus subtilis Sfp phosphopantetheinyl transferase. actives 3.5% (n = 310,000). Biochemical Sfp PPTase activity, qHTS. Q9F4F7. AID 1490. Potency, µM, for inactives: largest response in the series, negative = inhibition, hits mostly inhibitors;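 further: the enzyme is Sfp with the accession as filed and its product quenches rhodamine fluorescence; 0% = enzyme reaction without inhibitor and -100% = no enzyme wells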
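With Hepes-Na pH 7.6 buffer containing 10 mM MgCl2, Sfp (15 nM) modified BHQ-2-YbbR (12.5 uM) using rhodamine-CoA (5 uM). Two reads 30 minutes apart at 525/598 nm yielded each well's rate.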
mIDH1 inhibitor = inhibitors of human mutant IDH1 R132H; O75874; IDH1-R132H enzyme, NADPH consumption, diaphorase/resazurin fluorescence; Potency, µM (top dose mostly 76.6 µM), without a hit: at the top dose activity change, negative = inhibition, hits mostly inhibitors; actives 0.093% (n = 390,000); further: on the % scale 0 is the no-effect control and ±100 the full control effect; nearly all actives have a fitted effect of over 65% in size
Target sequence (O75874 whole entry R132H, stated change not applied): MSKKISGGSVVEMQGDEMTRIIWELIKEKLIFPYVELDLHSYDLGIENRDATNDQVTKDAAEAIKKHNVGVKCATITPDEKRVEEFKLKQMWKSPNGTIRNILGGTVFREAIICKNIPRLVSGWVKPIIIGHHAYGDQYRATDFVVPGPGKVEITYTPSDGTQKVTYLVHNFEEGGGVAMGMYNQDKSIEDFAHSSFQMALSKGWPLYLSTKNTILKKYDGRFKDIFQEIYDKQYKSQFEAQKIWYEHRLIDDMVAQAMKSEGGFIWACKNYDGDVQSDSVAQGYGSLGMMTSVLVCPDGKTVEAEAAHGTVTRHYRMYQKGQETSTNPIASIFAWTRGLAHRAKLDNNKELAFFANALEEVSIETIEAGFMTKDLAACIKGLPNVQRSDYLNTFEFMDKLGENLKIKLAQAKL
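IDH1-R132H (0.5 ug/mL) preincubated 30 min with compound, then NADPH (0.016 mM) and alpha-KG (2 mM) added; 80 min at RT, pH 7.5. Remaining NADPH coupled via diaphorase/resazurin to fluorescence (540/590 nm); concentration-response curves normalized to no-enzyme control.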
TrxR1 substrate = rat thioredoxin reductase 1 substrate activity | O89049 | purified TrxR1 substrate turnover, NADPH consumption readout | actives 0.01% (n = 390,000) | Potency, µM (series often up to 114 µM), inactives show top-dose activity change, negative = substrate turnover; further: on the % scale 0 is the no-effect control and ±100 the full control effect; nearly all actives have a fitted effect of over 50% in size
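Rat TrxR1, dispensed at 90 nM, was prereduced with 400 uM NADPH (final) for 5 min at ~22 deg C, then incubated with compound 15 min before 400 uM selenite. A first-read NADPH fluorescence drop versus no-compound background flagged substrates.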
VDR inh = blocks the human vitamin D receptor; actives 0.93% (n = 400,000); VDR-SRC2-3 peptide fluorescence polarization, 2 h; Potency, µM, without a hit: max response, negative = inhibition, usual class: inhibitors; AID 504847; further: on the % scale 0 is the no-effect control and ±100 the full control effect
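After 23 nl compound addition and a short centrifugation, plates sat for 2 hours at ambient temperature; polarization of fluorescence then indicated loss of VDR binding to peptide SRC2-3.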
PLK1 PBD block = inhibitors of human PLK1 polo-box domain binding. actives 2.8% (n = 360,000). Plk1 PBD binding of FITC phosphopeptide, fluorescence polarization. P53350. Potency, µM, for the others: max response, negative = inhibition, hits mostly inhibitors; further: series mostly up to about 57 µM; on the % scale 0 is the no-effect control and ±100 the full control effect; nearly all actives have a fitted effect of over 65% in size
TrxR1 inh = rat TrxR1 inhibition; Potency, µM (highest dose often 114 µM), for the others: at the top dose activity change, negative = inhibition, actives largely listed as inhibitors; recombinant rTrxR1, NADPH fluorescence consumption, selenite substrate; O89049; actives 1% (n = 390,000); further: on the % scale 0 is the no-effect control and ±100 the full control effect; nearly all actives have a fitted effect of over 65% in size
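Rat TrxR1 (90 nM in the dispensed reagent) was pre-reduced with 400 uM NADPH for 5 min at room temperature, then incubated with compound for 15 min. After 400 uM selenite was added, NADPH fluorescence (Ex 340/Em 450 nm) was followed for 8 min.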
VDR inh confirm = inhibits human vitamin D receptor, primary hit validation | VDR-coactivator inhibition assay, qHTS confirmation | AID 602199 | actives 89% (n = 840) | shares compounds with VDR inh | Potency, µM, most hits filed as inhibitors
VDR FP fluor = confirmation of human VDR-coactivator binding inhibitors, fluorescein label; shares compounds with VDR inh; VDR-coactivator binding, fluorescein fluorescence polarization; Potency, µM (series often up to 57.1 µM), without a hit: at the top dose activity change, negative = inhibition, hits mostly inhibitors; actives 48% (n = 840)
VDR bla reporter = confirmation of human vitamin D receptor inhibitors in reporter cells; shares compounds with VDR inh; VDR beta-lactamase reporter cells, FRET ratio; cells co-treated with VDR agonist LG190178; Potency, µM (top dose mostly 46.1 µM), inactives show at the highest dose activity change, negative = inhibition, hits mostly inhibitors; actives 23% (n = 840); further: on the % scale 0 is the no-effect control and ±100 the full control effect
VDR viability = counter-screen for vitamin D receptor inhibitors: cytotoxicity. shares compounds with VDR inh. cytotoxicity counter-screen, cell viability, qHTS. Potency, µM (titrated, usually from 48.3 µM), for inactives: at the top dose activity change, negative = cytotoxicity, most hits filed as cytotoxic. actives 18% (n = 840). AID 602204;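 further: plate controls were DMSO for no effect and high-concentration cycloheximide for full effect; nearly all actives have a fitted effect of over 75% in size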
Active calls of the source: *; ? = inconclusive; . = no result shown; [ ] = another dose, or the depositor's remark. The list is not random: actives were taken first. Their share in the collection is about 5.2%. The call rests on the fitted dose curve; in most records, active means well fitted curve in the direction sought with a large enough effect; inconclusive means small, poorly fitted or top-dose-only effect, or another doubt; inactive means no such curve, though single readings can be large; an effect the other way counts as inactive or inconclusive. Potency means the concentration at half of the fitted maximal effect.

SMILES	Sfp inh	mIDH1 inhibitor	TrxR1 substrate	VDR inh	PLK1 PBD block	TrxR1 inh	VDR inh confirm	VDR FP fluor	VDR bla reporter	VDR viability
Fc1ccccc1CN1CCN(c2ncccn2)CC1	-23%	23%	4%[57.1 µM]	4%	1%	8%[57.1 µM]	.	.	.	.
CCOC(=O)C1=C(Cc2ccc(OC)cc2)C(=O)c2ccccc2C1=O	10µM*	21%	-12%[57.1 µM]	7.9µM*	12µM*	?	0.71*	?	23µM*	?
O=C(Nc1nc(-c2ccccn2)cs1)c1cc(Cl)ccc1[N+](=O)[O-]	45µM*	-4%	8%[57.1 µM]	79µM*	9.5µM*	20%[57.1 µM]	24*	-20%	2%	-2%
COc1cc(C(Nc2ccccn2)c2ccc3ccc(C)nc3c2O)cc(OC)c1O (stereo not drawn)	18µM*	-15%	-6%	18µM*	2.4µM*	1.3µM*	7.5*	5µM*	?	?
CCOC(=O)c1csc(NC(=O)CN2CCN(C)CC2)n1	-8%	3%	11%	-12%	2%	23%	.	.	.	.
COc1ccc(OC)c(-c2c3cc(O)c(=O)cc-3oc3cc(O)c(O)cc23)c1	11µM*	40µM*	-7%[57.1 µM]	25µM*	2.1µM*	-3%[57.1 µM]	24*	?	-24%	?
COCCn1c(=O)c(-c2ccc(Cl)cc2)nc2cnc(N3CCNCC3)nc21	0%	.	.	?	.	.	.	.	.	.
O=C(Oc1ccc(Br)cc1C(=O)/C=C/c1ccccc1F)c1ccco1	.	6%	5%	45µM*	-16%	-24%	?	7.1µM*	-9%	?
Cc1cc(C)c(S(=O)(=O)Nc2ccc3oc4c(c3c2)CCCC4)cc1C	.	0%	0%	13%	.	25%	.	.	.	.
COCCN(CC(=O)NCc1ccc2c(c1)OCO2)C(=O)CCC(=O)Nc1nccs1	36%	-3%	3%	-13%	-5%	3%	.	.	.	.
COc1ccc(C)cc1N1C(=N)/C(=C2/Nc3ccccc3S2)C(c2ccccc2)C1=O (stereo not drawn)	-7%	5%	-3%	?	?	12%	10*	8.9µM*	-20%	-6%
O=C1OC(NC(=O)c2ccccc2)C(n2cc(CO)nn2)=C1Cl (stereo not drawn)	4µM*	1%	9%[57.1 µM]	40µM*	9.5µM*	10µM*	?	?	10%	24%
O=C(O)c1ccc(N=c2oc3cc(O)ccc3cc2C(=O)NCc2ccccc2)cc1	-2%	13%	28%	-6%	?	2%	.	.	.	.
CC(C)=CCC1(CC=C(C)C)C(=O)C(C(=O)c2ccccc2)=C2OC(C)(C)CCC2(CC=C(C)C)C1=O (stereo not drawn)	18%	.	.	.	.	.	.	.	.	.
Cc1cc(C)n(-c2nc3ccccc3nc2Nc2cccc(C(=O)NCCc3ccccc3)c2)n1	.	16%	31%	10%	.	21%	.	.	.	.
O=C(O)c1cccc(Cn2c(Cl)c(/C=N/NC(=O)c3ccc(O)cc3)sc2=O)c1	25%	13%	-14%	4%	-18%	?	.	.	.	.
CC(=O)C1=C(C)NC(SCC(N)=O)=C(C#N)C1c1cccs1 (stereo not drawn)	-25%	2%	7%	0%	-5%	-3%	.	.	.	.
CCOc1ccccc1NC(=O)c1nc(S(=O)(=O)Cc2ccccc2)ncc1Cl	-9%	-3%	-4%	11µM*	?	7.9µM*	6.7*	3.2µM*	6.5µM*	8.2µM*
[O-]/[N+](=C\c1ccccc1)c1ccc(Br)cc1	.	7%	9%[57.1 µM]	25µM*	15µM*	23%[57.1 µM]	3.8*	?	7%	8%
COc1ccc(OC)c(/C=C/C(=O)c2ccc(Cl)cc2)c1	-7%	1%	-4%	45µM*	-2%	-10%	18*	22µM*	?	3%
CC1(C)Cc2c(C#N)c(N3CCN(C(=O)c4ccccc4)CC3)nc(Cc3ccccc3)c2CO1	3%	-3%	15%[57.1 µM]	5%	-7%	16%[57.1 µM]	.	.	.	.
CC1=CC(C)(C)N2C(=O)C3(C(C#N)=C(N)OC4=C3C(=O)CCC4)c3c(C)c(C)cc1c32 (stereo not drawn)	29%	-3%	-2%	-12%	-1%	22%[57.1 µM]	.	.	.	.
CS(=O)(=O)c1nc(-c2ccc(F)cc2)cc(C(F)(F)F)n1	?	10%	18%	7.9µM*	24µM*	18µM*	19*	?	?	?
CCS(=O)(=O)N1CC(=O)N(c2ccc(Cl)cc2)C(C)(C(=O)NC2CCCCC2)C1 (stereo not drawn)	.	-9%	-5%	7%	.	8%	.	.	.	.
CCOC(=O)c1c(C)[nH]c(C)c1C(=O)COC(=O)c1cccs1	.	11%	-8%	2%	3%	-11%	.	.	.	.
O=C(NC1CCCCCC1)C(=S)N1CCOCC1	16µM*	6%	6%[57.1 µM]	18µM*	5.3µM*	-13%[57.1 µM]	21*	?	-4%	22%
O=S(=O)(/N=C(/Sc1ccccc1)c1ccccc1)c1ccccc1	-26%	3%	3%	79µM*	1.9µM*	?	8.4*	?	15%	-8%
Cc1ccc(Cn2c(-c3ccccc3)nc3ccccc32)cc1	.	1%	5%	5%	.	7%	.	.	.	.
Cc1ccc(CNC(=O)CCC(=O)Nc2nnc(C(C)C)s2)cc1	5%	-10%	3%	17%	2%	4%	.	.	.	.
